Data published in the antibiotic and cytotoxicity screens of Wong et al. (2023).
The whole screen tested about 39,000 compounds, of which about 3,300 (8.5%) were called active. The entries come from a sample that favours actives as a whole.

system: HepG2; assay: cytotoxicity call (relative viability < 0.9); conditions: 10 µM

| Compound | cytotoxicity call |
| --- | --- |
| COc1cc2c(cc1C=O)OCO2 | inactive |
| CC(C)C[C@@H]1C(=O)N2CCC[C@@H]2[C@]2(O)O[C@@](NC(=O)[C@@H]3C=C4c5cccc6[nH]c(Br)c(c56)C[C@@H]4N(C)C3)(C(C)C)C(=O)N12 | inactive |
| C[C@H]1CN([C@@H](C)CO)C(=O)CCCn2nncc2CO[C@@H]1CN(C)C(=O)Oc1ccc2ccccc2c1 | inactive |
| C[N+]1(C)C2CC(OC(=O)C(CO)c3ccccc3)CC1C1OC12.[Br-] (stereo unspecified) | inactive |
| N#C[C@@]12[C@H]3CC=C[C@@H]1N2CC3 (stereo partly specified) | inactive |
| CC(C)c1cccc2c1OCC[C@H](N)[C@@H]2O | inactive |
| COCC(=O)N1[C@@H]2Cn3c(ccc(C4=CCCC4)c3=O)[C@H]1[C@@H](C(=O)OC)[C@@H]2CO | inactive |
| COc1ccc(C[C@@H](N)c2ccc(C)cn2)cc1OC | inactive |
| NCCc1ccncc1 | inactive |
| CC(C)c1ccc2c(c1O)CCC1C3=C(CCC21C)C(=O)OC3 (stereo unspecified) | inactive |
| CC(C)c1cccc(C(C)C)c1O | active |
| CC=C(C)C(=O)OC1CC(OC(C)=O)C2(C(=O)OC)COC3C2C12COC(O)(C(=O)OC)C2C(C)(C12OC1(C)C1CC2OC2OC=CC21O)C3O (stereo unspecified) | inactive |
| NCC[C@H](NC(=O)[C@@H](N)CCCNC(N)=N[N+](=O)[O-])C(N)=O.O=CC(F)(F)F | inactive |
| Cl.NCC(O)c1ccc(O)cc1 (stereo unspecified) | inactive |
| [N-]=[N+]=Nc1ccccc1C[C@]1(C(N)=O)N=C(c2ccc(OCCCO)cc2)O[C@H]1c1ccccc1N=[N+]=[N-] | inactive |
| COc1ccc(C(=O)O[C@H]2CC[C@@]3(C)[C@@H]4CC[C@H]5[C@]6(O)C[C@H](O)[C@@]7(O)[C@@H](CN8C[C@@H](C)CC[C@H]8[C@@]7(C)O)[C@]6(O)C[C@@]53O[C@]24O)cc1OC | inactive |
| CC(=O)c1c(O)c(C)c(O)c(Cc2c(O)c3c(c(C(=O)/C=C/c4ccccc4)c2O)OC(C)(C)C=C3)c1O | inactive |
| C[C@@H]1O[C@@H](O[C@@H]2C[C@@H](O)[C@]3(CO)[C@H]4[C@H](O)C[C@]5(C)[C@@H](C6=CC(=O)OC6)CC[C@]5(O)[C@@H]4CC[C@]3(O)C2)[C@H](O)[C@H](O)[C@H]1O | active |
| c1csc(N2CCNCC2)n1 | inactive |
| C[CH2][Hg][S]c1ccccc1C(=O)[O-].[Na+] | active |
| CCN1C[C@]2(OC(=O)c3ccccc3NC(C)=O)CC[C@@H](OC)[C@@]34[C@H]5C[C@@H]6[C@@H](OC)C[C@](O)([C@@H](C[C@@H]23)[C@@H]14)[C@]5(O)[C@H]6OC | inactive |
| CC(COc1ccc(Oc2ccccc2)cc1)Oc1ccccn1 (stereo unspecified) | inactive |
| c1cncc(N2CCNCC2)c1 | inactive |

| Compound | cytotoxicity call |
| --- | --- |
| CC(C(O)c1ccccc1)N(C)C (stereo unspecified) | inactive |
| O=C(c1ccccc1)C12CN3CN(CN(C3)C1)C2 | inactive |
| CC1CCC2(NC1)OC1CC3C4CCC5CC(O)CCC5(C)C4CCC3(C)C1C2C.Cl (stereo unspecified) | inactive |
| CCC(=O)CCCCC[C@@H]1NC(=O)[C@H]2CCCCN2C(=O)[C@H]([C@@H](C)CC)NC(=O)[C@H](Cc2cn(OC)c3ccccc23)NC1=O | active |
| N#Cc1cccnc1 | inactive |
| C[C@@]12C(=O)OC(=O)[C@]1(C)[C@H]1CC[C@@H]2O1 | active |
| COc1cc(OC)c(OC)cc1C=O | active |
| C[C@@H]1CN([C@@H](C)CO)C(=O)c2c(c3ccccc3n2C)-c2ccccc2CO[C@@H]1CN(C)C(=O)Oc1ccccc1 | inactive |
| CCCCCCCCCC(=O)O[C@@H]1[C@@H](C)[C@]2(O)[C@@H](C=C(CO)C[C@]3(O)C(=O)C(C)=C[C@@H]23)[C@@H]2C(C)(C)[C@@]12OC(=O)CCCCCCCCC | active |
| NC1=NC(=O)N2C[C@@H]12 | inactive |
| COC(=O)C1CC(OC(C)=O)C(=O)C2C1(C)CCC1C(=O)OC(c3ccoc3)CC12C (stereo unspecified) | inactive |
| C=CC1CN2CCC1CC2C(OC(=O)OCC)c1ccnc2ccc(OC)cc12 (stereo unspecified) | inactive |
| O=C(CN1CCOCC1)c1ccc(O)cc1O | inactive |
| COC12CC(COC(=O)c3cncc(Br)c3)CN(C)C1Cc1cn(C)c3cccc2c13 (stereo unspecified) | active |
| CC(=O)OCC1=C(C(=O)O)N2C(=O)[C@@H](N)[C@H]2SC1 | inactive |
| O=C1O[C@H]2CN[C@@H]1C2 | inactive |
| CCCCC[C@H]1C(=O)O[C@H](C)[C@H](NC(=O)c2cccc(NC=O)c2O)C(=O)O[C@@H](C)[C@@H]1OC(=O)CC(C)C | active |
| CCNC(=O)[C@H]1O[C@@H](n2cnc3c(N)ncnc32)[C@H](O)[C@@H]1O | inactive |
| OCc1ccc2c(c1)OCO2 | inactive |
| C=C(C)[C@H]1CN[C@H](C(=O)O)[C@@H]1CC(=O)O | inactive |
| C1CO[C@@]2(C1)CCNC2 | inactive |
| CC(N)C(O)c1ccccc1.Cl (stereo unspecified) | inactive |
| O=C1C=C2C=CC3CC2(O1)C1CCCCN31 (stereo unspecified) | active |
